Data published in PubChem BioAssay.
Unmarked numbers belong to inactive results. Entries that show only a call come without a potency. For some of these results: Potency and affinity values are given separately. Activity calls are given as the source filed them. Unless noted, the rule behind the calls is not given here.

Columns and labels:
[1] = antimalarial activity against Dd2 strain (AID 2302;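 active = growth inhibition above 50% at the single 2 µM test dose, taken to imply half-maximal potency below 2 µM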); settings: P. falciparum Dd2 in RBCs, LDH growth readout, 72 h; at 2 µM; active compounds read high
[2] = human hepatoma cell viability loss – ATP luminescence, cytotoxicity control for P. falciparum antimalarial project, primary screen (AID 2303;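 active = inhibition above 50%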); settings: HepG2 viability, 24-48 h, at 10 µM, active compounds read high
[3] = molecular target: L-lactate dehydrogenase (Plasmodium falciparum (isolate CDC / Honduras)) (UniProt Q27743); assay: PfLDH activity inhibition – cell lysate, 3D7 strain, counter-screen for P. falciparum growth inhibition project (AID 2304); settings: P. falciparum 3D7 crude extract, LDH APAD/NBT absorbance; at 2 µM; active compounds read high
[4] = inhibition of 3D7 malaria parasite growth – strain 3D7 (AID 2306); settings: P. falciparum 3D7 erythrocytic growth, LDH absorbance, 72 h; at 2 µM; active compounds read high
[5] = molecular target: Calcium-dependent protein kinase 1 (Plasmodium falciparum (isolate 3D7)) (UniProt P62344); assay: PfCDPK1 kinase inhibitors, biochemical, TCAMS library (AID 1159585; cut-off not given, nearly all actives have IC50 up to about 0.98 µM;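 note: inhibitors leave more ATP so luminescence rises with inhibition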); settings: recombinant PfCDPK1, Kinase-Glo ATP depletion luminescence
[6] = molecular target: Plasmodium falciparum protein kinase 6 (PK6, PF3D7_1337100) (UniProt Q8IDW1); assay: PfPK6 kinase inhibitors, biochemical, TCAMS library (AID 1159586); settings: recombinant PfPK6, Kinase-Glo ATP depletion luminescence
[7] = molecular target: Protein kinase 7 (PK7), Plasmodium falciparum 3D7 (PF3D7_0213400) (UniProt Q7YTF7); assay: inhibition of Plasmodium PK7 catalytic activity – biochemical, TCAMS antimalarial set, Kinase-Glo luminescence (AID 1159587); settings: recombinant PfPK7, Kinase-Glo ATP depletion luminescence
[8] = molecular target: Calcium-dependent protein kinase 4 (Plasmodium falciparum (isolate 3D7)) (UniProt Q8IBS5); assay: PfCDPK4 kinase inhibitors, biochemical, TCAMS library (AID 1159588; cut-off not given, nearly all actives have IC50 up to about 0.91 µM); settings: recombinant PfCDPK4, Kinase-Glo ATP depletion luminescence
Calcium-dependent protein kinase 4 (Plasmodium falciparum (isolate 3D7)), sequence (Q8IBS5 whole entry, looked up): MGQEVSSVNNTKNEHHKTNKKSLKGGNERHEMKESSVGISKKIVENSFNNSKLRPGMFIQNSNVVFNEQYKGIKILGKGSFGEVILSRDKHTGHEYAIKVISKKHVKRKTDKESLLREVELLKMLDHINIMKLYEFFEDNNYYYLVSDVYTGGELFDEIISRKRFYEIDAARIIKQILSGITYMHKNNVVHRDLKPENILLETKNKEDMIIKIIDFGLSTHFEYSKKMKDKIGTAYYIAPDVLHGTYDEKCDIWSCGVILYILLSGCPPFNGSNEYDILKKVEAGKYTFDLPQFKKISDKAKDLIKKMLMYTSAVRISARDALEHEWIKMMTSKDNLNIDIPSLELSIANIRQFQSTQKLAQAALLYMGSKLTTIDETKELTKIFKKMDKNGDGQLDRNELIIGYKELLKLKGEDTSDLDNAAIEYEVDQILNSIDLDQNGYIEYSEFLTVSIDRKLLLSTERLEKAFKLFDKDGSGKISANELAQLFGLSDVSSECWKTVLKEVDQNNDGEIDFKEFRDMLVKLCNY

Calcium-dependent protein kinase 1 (Plasmodium falciparum (isolate 3D7)), sequence (P62344 whole entry, looked up): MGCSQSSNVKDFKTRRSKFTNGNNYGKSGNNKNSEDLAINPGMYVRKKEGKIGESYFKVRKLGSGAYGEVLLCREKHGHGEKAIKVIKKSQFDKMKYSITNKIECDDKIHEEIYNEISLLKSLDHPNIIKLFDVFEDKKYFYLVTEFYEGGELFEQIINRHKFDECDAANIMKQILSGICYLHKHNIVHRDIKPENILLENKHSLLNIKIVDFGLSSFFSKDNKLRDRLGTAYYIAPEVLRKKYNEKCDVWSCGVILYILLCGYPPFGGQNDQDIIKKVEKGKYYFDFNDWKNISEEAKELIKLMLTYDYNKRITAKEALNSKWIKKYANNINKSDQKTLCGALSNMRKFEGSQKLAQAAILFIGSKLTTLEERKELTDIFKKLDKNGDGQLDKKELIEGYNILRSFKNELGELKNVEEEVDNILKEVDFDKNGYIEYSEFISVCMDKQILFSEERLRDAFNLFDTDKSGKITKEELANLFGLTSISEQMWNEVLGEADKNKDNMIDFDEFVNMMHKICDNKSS
Protein kinase 7 (PK7), Plasmodium falciparum 3D7 (PF3D7_0213400), sequence (Q7YTF7 1-343): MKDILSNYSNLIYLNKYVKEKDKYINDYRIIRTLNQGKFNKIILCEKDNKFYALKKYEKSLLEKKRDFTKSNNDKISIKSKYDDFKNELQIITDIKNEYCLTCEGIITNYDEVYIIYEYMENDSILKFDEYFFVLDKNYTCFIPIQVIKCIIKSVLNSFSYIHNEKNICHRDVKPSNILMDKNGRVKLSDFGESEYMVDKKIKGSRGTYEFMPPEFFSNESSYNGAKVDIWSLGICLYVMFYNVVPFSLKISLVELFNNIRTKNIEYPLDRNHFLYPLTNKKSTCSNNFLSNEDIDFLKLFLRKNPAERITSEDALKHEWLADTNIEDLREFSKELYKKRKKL
L-lactate dehydrogenase (Plasmodium falciparum (isolate CDC / Honduras)), sequence (Q27743 whole entry, looked up): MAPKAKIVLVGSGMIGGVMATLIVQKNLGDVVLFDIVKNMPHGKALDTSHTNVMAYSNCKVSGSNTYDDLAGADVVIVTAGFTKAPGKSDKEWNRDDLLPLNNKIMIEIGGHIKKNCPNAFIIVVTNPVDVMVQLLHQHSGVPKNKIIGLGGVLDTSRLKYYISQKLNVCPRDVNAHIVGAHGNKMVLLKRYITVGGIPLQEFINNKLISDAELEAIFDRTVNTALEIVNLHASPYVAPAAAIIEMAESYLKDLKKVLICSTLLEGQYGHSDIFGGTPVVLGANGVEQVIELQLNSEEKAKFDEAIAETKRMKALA
Plasmodium falciparum protein kinase 6 (PK6, PF3D7_1337100), sequence (Q8IDW1 1-305): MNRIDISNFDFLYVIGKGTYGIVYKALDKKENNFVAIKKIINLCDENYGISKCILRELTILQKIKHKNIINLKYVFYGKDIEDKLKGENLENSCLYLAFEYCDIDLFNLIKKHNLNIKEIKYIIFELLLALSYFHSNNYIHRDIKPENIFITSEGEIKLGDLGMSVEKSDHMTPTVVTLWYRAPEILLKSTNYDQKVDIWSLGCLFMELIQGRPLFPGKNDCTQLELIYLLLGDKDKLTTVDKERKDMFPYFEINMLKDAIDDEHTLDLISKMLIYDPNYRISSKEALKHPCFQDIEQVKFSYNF

| SMILES | growth inhibition [1] | inhibition [2] | inhibition [3] [%] | growth inhibition [4] | outcome [5] | outcome [6] | outcome [7] | outcome [8] |
| --- | --- | --- | --- | --- | --- | --- | --- | --- |
| CC(=O)Nc1nc(C(=O)Nc2cccc(-c3ccc(-c4nc5c(C)cccc5[nH]4)s3)c2)cs1 | 67% (active) | 14% | -2 | 101% (active) | inactive | inactive | inactive | inactive |
| COc1cccc(C(=O)NC(c2ccccc2OC)c2cc(Cl)c3cccnc3c2O)c1 (stereo not given) | 36% | 58% (active) | 4 | 91% (active) | inactive | inactive | inactive | inactive |
| CC(=O)Nc1ccc(CN(Cc2cccc(OC(C)(C)C)c2)Cc2ccc3c(c2)OCCO3)cc1 | 96% (active) | -10% | 8 | 95% (active) | inactive | inactive | inactive | inactive |
| O=C(Nc1cc(Cl)cc(Cl)c1)N[C@H]1CCN(CCCCCNC(=O)[C@@H]2C[C@H]2c2ccc(Cl)c(Cl)c2)C1 | -3% | 49% | 3 | 99% (active) | inactive | inactive | inactive | inactive |
| Cc1cccc2[nH]c(-c3ccc(-c4cccc(CNCCc5ccncc5)c4)s3)nc12 | 89% (active) | 11% | 2 | 100% (active) | inactive | inactive | inactive | inactive |
| O=c1[nH]c2c(cc1CNC1CCCCC1)c(-c1ccc(F)cc1)nn2-c1ccccc1 | 88% (active) | 8% | 6 | 99% (active) | inactive | inactive | inactive | inactive |
| CC[C@H](C)CNC(=O)c1cccc(-c2ccc(CN3CCC(N4CCCC4)CC3)cc2)n1 | 82% (active) | 41% | -2 | 101% (active) | inactive | inactive | inactive | inactive |
| Cc1cc(N[C@@H](CC(C)C)C(=O)NCc2cccs2)nc(NCCc2cccs2)n1 | 13% | -3% | -4 | 92% (active) | inactive | inactive | inactive | inactive |
| CC(C)N1CCN(C(=O)c2ccc(CNCCCN3CCN(c4cccc(Cl)c4Cl)CC3)s2)CC1 | 44% | 51% (active) | -3 | 102% (active) | inactive | inactive | inactive | inactive |
| O=C(Nc1ccc2c(c1)CCC2)c1cnc(N2CCN(c3ccncc3)CC2)c(Cl)c1 | 48% | 33% | 2 | 100% (active) | inactive | inactive | inactive | inactive |
| Cn1ccc(C(=O)Nc2ccc3c(c2)CN(Cc2ccc(N4CCCC4)o2)CCC3)n1 | 72% (active) | 19% | 4 | 80% (active) | inactive | inactive | inactive | inactive |
| C[C@@H]1CN(C(c2cccc(O)c2)c2cccc(C(=O)N(C)c3cccc(F)c3)c2)[C@@H](C)CN1C(c1cccc(O)c1)c1cccc(C(=O)N(C)c2cccc(F)c2)c1 (stereo not given in full) | 85% (active) | 0% | 0 | 91% (active) | inactive | inactive | inactive | inactive |
| Cc1cnc(CCNC(=O)c2cc(-c3ccc(Cl)cc3)cs2)[nH]1 | 7% | 12% | 4 | 101% (active) | inactive | inactive | inactive | inactive |
| COc1ccc2ncc(Cl)c([C@@H](O)CN3CCC(NCc4cc5c(cn4)OCCO5)CC3)c2c1 | 100% (active) | 8% | 3 | 101% (active) | inactive | inactive | inactive | inactive |
| COc1ccc(CNc2nc(Nc3cccc(C#N)c3)nc(Nc3cccc(C#N)c3)n2)cc1Cl | 83% (active) | -4% | 4 | 101% (active) | inactive | inactive | inactive | inactive |
| O=c1cc(NCCCNC2CCc3ccc(Cl)cc32)[nH]c2ccccc12 (stereo not given) | 39% | -2% | 3 | 92% (active) | inactive | inactive | inactive | inactive |
| CC(C)N1CCC(N(Cc2ccc(-c3ccc(C(F)(F)F)cc3)cc2)C(=O)Cn2c(CCc3cccc(F)c3F)cc(=O)c3cn(C)nc32)CC1 | 78% (active) | 100% (active) | 6 | 89% (active) | inactive | inactive | inactive | inactive |
| COc1ccc2c(NN=Cc3ccc(OC)c4ccccc34)cc(C)nc2c1 | 99% (active) | 3% | -4 | 101% (active) | inactive | inactive | inactive | inactive |
| COC(=O)c1cccc(CNCc2cccc(-c3ccc(-c4nc5ccccc5[nH]4)s3)c2)c1 | 59% (active) | -2% | -6 | 93% (active) | inactive | inactive | inactive | inactive |
| CC(C)OC(=O)c1ccc(NC(=O)N[C@@H](Cc2ccc(O)cc2)C(=O)NC2CCC(CCN3[C@@H]4CC[C@H]3c3ccccc34)CC2)cc1 (stereo not given in full) | 67% (active) | 3% | 3 | 95% (active) | inactive | inactive | inactive | inactive |
